# Source: PubChem BioAssay (EPA / NIEHS)
# Results filed as inconclusive are left out. Active and inactive are the calls of the source. How the source made its calls, unless noted: active means hit-call score of the fitted dose curve at least 0.9, where 1 is the maximum; inactive means score below 0.9.
# Key:
# [1] = CCTE_Shafer_MEA_acute_firing_rate_mean: CCTE's Neural Acute Assay for Mean Firing Rate, Shafer Lab (AID 2284009);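 further: analyzed for loss of signal so actives lower firing rate relative to DMSO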
# In short: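 Rat cortical neuron cultures matured to DIV 13 or 15, equilibrated 20 min at 37 C, then recorded 40 min for baseline. Compound (0.03-40 uM) added and a further 40 min recorded; percent change in mean firing rate calculated per well.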
# [2] = CCTE_Shafer_MEA_acute_burst_number: CCTE's Neural Acute Assay for Single-Electrode Bursts, Shafer Lab (AID 2284013)
# In short: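 Percent change in single-electrode burst number per well, from 40-min recordings taken before and after adding compound (0.03-40 uM) to primary rat cortical neurons on MEA plates at DIV 13 or 15, 37 C.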
# [3] = CCTE_Shafer_MEA_acute_burst_duration_mean: CCTE's Neural Acute Assay for Mean Burst Duration, Shafer Lab (AID 2284014);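 further: hits are decreases in mean burst duration relative to DMSO controls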
# In short: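 Rat cortical cultures, DIV 13/15; 40 min baseline, then 40 min with compound (0.03-40 uM), 37 C. Spikes: 300-5000 Hz band-pass, 8x rms threshold. Read-out: % change in mean single-electrode burst duration, DMSO-referenced, loss direction.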
# [4] = CCTE_Shafer_MEA_acute_per_burst_spike_number_mean: CCTE's Neural Acute Assay for Average Number of Spikes Per Burst, Shafer Lab (AID 2284015);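 further: hits are decreases in mean spikes per burst versus baseline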
# In short: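 Rat primary cortical neurons on 48-well MEAs (DIV 13 or 15) were treated with 0.03-40 uM compound at 37 C. Mean spikes per burst over 40 min were recorded before and after exposure and expressed as percent change from baseline, relative to DMSO.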
# [5] = CCTE_Shafer_MEA_acute_interburst_interval_mean: CCTE's Neural Acute Assay for Mean Interburst Interval, Shafer Lab (AID 2284016);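 further: percent change of mean interburst interval versus each well's own pre-dose baseline; curves fitted for decrease in interburst interval relative to DMSO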
# In short: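 Rat primary cortical neurons on 48-well MEAs at DIV 13 or 15 were exposed acutely to 0.03-40 uM. Spikes detected at 8x rms noise, 37 C. Mean interburst interval from 40 min recordings expressed as percent change from 40 min pre-treatment baseline.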
# [6] = CCTE_Shafer_MEA_acute_burst_percentage_mean: CCTE's Neural Acute Assay for Percentage of Spikes in a Burst, Shafer Lab (AID 2284017);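 further: curve fitted for loss of signal so potency reflects decreased burst percentage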
# In short: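 Primary rat cortical neurons on 48-well MEA plates, treated on DIV 13 or 15 at 0.03-40 uM. Spikes detected at 8x rms noise at 37C; percent change from 40-min baseline to 40-min post-dose recording, fitted versus DMSO.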
# [7] = CCTE_Shafer_MEA_acute_burst_percentage_std: CCTE's Neural Acute Assay for Standard Deviation of Burst Percentage, Shafer Lab (AID 2284018);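 further: fitted in the negative direction so actives lower burst percentage SD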
# In short: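 Rat primary cortical neurons on 48-well MEAs, DIV 13 or 15, 37 C. 40-min baseline then 40-min recording with compound (0.03-40 uM); well-level SD of per-electrode burst spike percentage, expressed as percent change from baseline.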
# [8] = CCTE_Shafer_MEA_acute_per_network_burst_spike_number_mean: CCTE's Neural Acute Assay for Average Number of Spikes in a Network Burst, Shafer Lab (AID 2284019);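 further: curve fitted for loss of signal so actives reduce spikes per network burst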
# In short: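 Rat cortical cultures, DIV 13/15; spike threshold 8x rms noise, 300-5000 Hz band-pass, 12.5 kHz sampling; wells need >/= 10 active electrodes. Compound 0.03-40 uM, 40 min, 37 C; % change vs own baseline, DMSO negative control.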
# [9] = CCTE_Shafer_MEA_acute_per_network_burst_spike_number_std: CCTE's Neural Acute Assay for Standard Deviation of Number of Spikes in a Network Burst, Shafer Lab (AID 2284020);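 further: fitted for decrease in spike-number SD versus DMSO so actives lower it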
# In short: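 Rat cortical cultures, DIV 13/15, 37 C; 20-min stabilisation, 40-min baseline, compound 0.03-40 uM, 40-min re-record. Spikes detected at 8x rms noise (300-5000 Hz band-pass). Readout: % change from baseline in per-burst spike-number SD.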
# [10] = CCTE_Shafer_MEA_acute_per_network_burst_electrodes_number_mean: CCTE's Neural Acute Assay for Mean Number of Electrodes in a Network Burst, Shafer Lab (AID 2284021);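 further: curves fitted for decreases only so hits reduce electrodes per burst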
# In short: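 Percent change from baseline was computed as mean electrode count per network burst, comparing 40 min recordings before and during compound (0.03-40 uM) exposure. Cultures were rat cortical neurons at DIV 13 or 15, recorded on MEAs at 37 C with an adaptive 8x rms threshold.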
# [11] = CCTE_Shafer_MEA_acute_network_burst_percentage: CCTE's Neural Acute Assay for Percentage of Network Bursts, Shafer Lab (AID 2284022);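 further: curves fitted for loss so actives lower network burst percentage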
# In short: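 Network burst percentage (spikes in network bursts divided by total spikes) recorded at 37 C over 40 min baseline and 40 min after compound, 0.03-40 uM, in rat cortical cultures at DIV 13 or 15. Analysed as percent change from baseline versus DMSO.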
# [12] = CCTE_Shafer_MEA_acute_cross_correlation_area: CCTE's Neural Acute Assay for Area of Cross Correlation, Shafer Lab (AID 2284024);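 further: area under pooled inter-electrode spike cross-correlation near zero lag as percent change from own baseline; curves fitted for loss of cross-correlation area so actives lower synchrony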
# In short: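 Percent change in well-wide cross-correlation area (window around zero lag) between 40 min baseline and 40 min post-compound recordings, 37 C; rat cortical cultures on MEA at DIV 13 or 15, dosed 0.03-40 uM, wells needing >/= 10 active electrodes.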
# [13] = CCTE_Shafer_MEA_acute_cross_correlation_HWHM: CCTE's Neural Acute Assay for Cross Correlation at Half Width at Half Maximum, Shafer Lab (AID 2284026);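 further: spontaneous network firing of rat primary cortical neurons on multiwell microelectrode arrays; percent change per well from pre-dose baseline in spike cross-correlogram half width; hits are a decrease in cross-correlogram half width relative to DMSO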
# In short: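 Per-well percent change in cross-correlogram half width at half maximum, derived from 40-min recordings before and after compound (0.03-40 uM) at 37 C. Cultures were rat cortical neurons, DIV 13 or 15, with adaptive spike detection at 8x rms.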
# [14] = CCTE_Shafer_MEA_acute_synchrony_index: CCTE's Neural Acute Assay for Synchrony, Shafer Lab (AID 2284027);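 further: network synchrony index of spontaneous spiking in primary rat cortical neurons on MEAs; fitted for loss of signal so actives lower synchrony relative to DMSO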
# In short: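 Acute exposure of rat primary cortical neurons (DIV 13 or 15) at 0.03-40 uM. Synchrony index, 40 min before vs after, as % change relative to DMSO control.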
# [15] = CCTE_Shafer_MEA_dev_firing_rate_mean: CCTE's Neural Network Formation Assay for Mean Firing Rate, Shafer Lab (AID 2284031);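 further: curve fitted for loss of firing so AC50 reflects decreased mean firing rate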
# In short: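 Extracellular spike frequency, AUC over DIV 5–12 recordings, in rat cortical neuron MEA cultures dosed from plating; loss direction vs DMSO.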
# [16] = CCTE_Shafer_MEA_dev_active_electrodes_number: CCTE's Neural Network Formation Assay for Number of Active Electrodes, Shafer Lab (AID 2284040; active means hit-call score of the fitted dose curve at least 0.9, where 1 is the maximum;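 further: potency for loss of active electrodes versus DMSO so lower counts are hits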)
# In short: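 Developing rat cortical networks on MEAs, exposed DIV 0–12. Value is the AUC of active-electrode counts (≥5 spikes/min) from days 5, 7, 9, 12, relative to DMSO.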
# [17] = CCTE_Shafer_MEA_dev_burst_rate: CCTE's Neural Network Formation Assay for Burst Rate, Shafer Lab (AID 2284042)
# In short: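 Primary rat cortical neurons on PEI-coated 48-well MEA plates (laminin added with cells at plating) (16 electrodes/well), exposed from plating to day 12, dosing renewed at DIV 5 and 9. Burst rate averaged over active electrodes, recorded DIV 5, 7, 9, 12, summarized as AUC; loss versus DMSO.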
# [18] = CCTE_Shafer_MEA_dev_bursting_electrodes_number: CCTE's Neural Network Formation Assay for Number of Bursting Electrodes, Shafer Lab (AID 2284043; active means hit-call score of the fitted dose curve at least 0.9, where 1 is the maximum;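 further: potency is for loss of bursting electrodes relative to DMSO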)
# In short: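 Rat cortical primary neurons, 48-well MEA, 16 electrodes/well; dosing DIV 0–12, re-dosed with full media change DIV 5, 9. Recordings DIV 5/7/9/12, AxIS adaptive spike detector; bursting electrode = ≥1 burst/2 min. AUC across days; loss of signal vs DMSO.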
# [19] = CCTE_Shafer_MEA_dev_burst_duration_mean: CCTE's Neural Network Formation Assay for Mean Burst Duration, Shafer Lab (AID 2284045)
# In short: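 Rat cortical cultures, 1.5 x 10^5 cells/well with laminin drop; continuous dosing days 0–12, media plus treatment refreshed DIV 5, 9. AxIS adaptive spike detection; mean single-electrode burst duration, AUC over four recordings, negative direction vs DMSO.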
# [20] = CCTE_Shafer_MEA_dev_interburst_interval_mean: CCTE's Neural Network Formation Assay for Mean Interburst Interval, Shafer Lab (AID 2284046);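 further: well-mean interburst interval of bursting electrodes as AUC over four recording days; curve fitted for decrease in interburst interval relative to DMSO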
# In short: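 Recordings on days 5, 7, 9 and 12 give well-mean interburst interval across actively bursting electrodes, summarized as area under the curve. Cultures: rat cortical neurons, continuous exposure from day 0, compound renewed at feeds; decrease analyzed versus DMSO.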
# [21] = CCTE_Shafer_MEA_dev_inter_network_spike_interval_mean: CCTE's Neural Network Formation Assay for Mean Inter-network Spike Interval, Shafer Lab (AID 2284047)
# In short: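 Primary rat cortical neurons on 16-electrode MEA wells, exposed from plating day 0 through DIV 12, compound renewed at DIV 5 and 9 media changes. Mean interval between network-spike peaks recorded DIV 5, 7, 9, 12; collapsed as trapezoidal AUC, fitted downward versus DMSO.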
# [22] = CCTE_Shafer_MEA_dev_network_spike_number: CCTE's Neural Network Formation Assay for Number of Network Spikes, Shafer Lab (AID 2284048);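 further: synchronized bursts across electrodes counted on days 5 7 9 12 and integrated as AUC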
# In short: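 Rat cortical primary cultures on 48-well MEA (16 electrodes/well); continuous exposure DIV 0–12, full medium and treatment exchange DIV 5, 9. Readout: network spike count, AxIS adaptive detection, recordings DIV 5/7/9/12 collapsed to AUC; loss-of-signal fit, DMSO baseline.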
# [23] = CCTE_Shafer_MEA_dev_network_spike_peak: CCTE's Neural Network Formation Assay for Mean Number of Electrodes in Network Spike, Shafer Lab (AID 2284049);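 further: fitted for loss of signal meaning fewer electrodes in network spikes than DMSO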
# In short: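 Network-spike peak electrode count from recordings on days 5, 7, 9 and 12 was combined as trapezoidal area under the curve. Rat cortical cultures were treated continuously from plating, with compound renewed at each feed (DIV 5, 9); fits versus DMSO.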
# [24] = CCTE_Shafer_MEA_dev_spike_duration_mean: CCTE's Neural Network Formation Assay for Mean Spike Duration, Shafer Lab (AID 2284051);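 further: mean network spike duration pooled as area under curve over DIV 5 to 12 recordings; potency for a decrease in mean network spike duration versus DMSO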
# In short: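 Primary rat cortical neurons on 16-electrode MEA wells (PEI-coated, laminin in plating drop), exposed from plating through DIV 12 with compound renewed at DIV 5 and 9. Mean network-spike duration recorded DIV 5, 7, 9, 12; trapezoidal AUC across days, DMSO baseline.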
# [25] = CCTE_Shafer_MEA_dev_network_spike_duration_std: CCTE's Neural Network Formation Assay for Standard Deviation of Network Spike Duration, Shafer Lab (AID 2284052);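 further: area under curve of spike duration SD across recording days 5 to 12; hits are decreases in network spike duration SD versus DMSO vehicle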
# In short: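 Primary rat cortical neurons on PEI-coated 16-electrode MEA wells, exposed from plating day 0 through day 12 with compound renewed at DIV 5 and 9. Network spike duration SD recorded on days 5, 7, 9, 12, collapsed as trapezoidal AUC; loss-of-signal fit versus DMSO.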
# [26] = CCTE_Shafer_MEA_dev_per_network_spike_spike_number_mean: CCTE's Neural Network Formation Assay for Mean Number of Spikes in a Network Spike, Shafer Lab (AID 2284053);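 further: fitted as decrease in spikes per network spike relative to DMSO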
# In short: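 Primary rat cortical neurons on 48-well, 16-electrode MEA plates were exposed from plating to DIV 12, with dosing renewed on DIV 5 and 9. Spikes per network spike (0.05 s peak window) were recorded on DIV 5, 7, 9 and 12 and collapsed as trapezoidal AUC versus DMSO.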
# [27] = CCTE_Shafer_MEA_dev_per_network_spike_spike_percent: CCTE's Neural Network Formation Assay for Percent of Spikes in a Network Spike, Shafer Lab (AID 2284054)
# In short: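 Read-out: percent of spikes falling in a 0.05 s window at network-spike peak, from spontaneous MEA recordings on days 5, 7, 9 and 12; trapezoidal AUC; loss of signal versus DMSO. Rat cortical cultures, compound present throughout.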
# [28] = CCTE_Shafer_MEA_dev_LDH: CCTE's Lactate Dehydrogenase Assay for Cytotoxicity in the Neural Network Formation Assay, Shafer Lab (AID 2284068; active means hit-call score of the fitted dose curve at least 0.9, where 1 is the maximum;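 further: exposure for twelve days from plating with re-dosing on DIV 5 and 9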)
# In short: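 Primary rat cortical neurons were plated on PEI/laminin MEA plates and exposed from day 0 for twelve days, with compound renewed at DIV 5 and 9. Cytotoxicity was determined by spectrophotometric LDH assay relative to DMSO.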
# [29] = CCTE_Shafer_MEA_dev_AB: CCTE's Alamar Blue Assay for Cytotoxicity in the Neural Network Formation Assay, Shafer Lab (AID 2284083; active means hit-call score of the fitted dose curve at least 0.9, where 1 is the maximum;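 further: twelve days of exposure from plating with re-dosing on DIV 5 and 9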)
# In short: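 Primary rat cortical neurons on PEI-coated 48-well MEA plates, 1.5 x 10^5 cells/well in laminin drop; compound exposure from day 0 of plating for twelve days, renewed at medium changes on DIV 5 and 9. Viability read as resazurin reduction by fluorescence, relative to DMSO.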
compound,measurement,setting,value
CC1(C)[C@@H](C=C(Cl)Cl)[C@@H]1C(=O)O[C@@H](C#N)c1ccc(F)c(Oc2ccccc2)c1,AC50,[1],2.97 µM (active)
same,outcome,[2],inactive
same,outcome,[3],inactive
same,AC50,[4],0.842 µM (active)
same,AC50,[5],2.35 µM (active)
same,AC50,[6],1.95 µM (active)
same,AC50,[7],7.77 µM (active)
same,AC50,[8],1.28 µM (active)
same,AC50,[9],0.534 µM (active)
same,AC50,[10],1.68 µM (active)
same,AC50,[11],1.32 µM (active)
same,AC50,[12],0.208 µM (active)
same,outcome,[13],inactive
same,AC50,[14],0.512 µM (active)
same,AC50,[15],5.76 µM (active)
same,AC50,[16],10.2 µM (active)
same,outcome,[17],inactive
same,AC50,[18],15 µM (active)
same,outcome,[19],inactive
same,outcome,[20],inactive
same,outcome,[21],inactive
same,outcome,[22],inactive
same,AC50,[23],11.8 µM (active)
same,AC50,[24],6.21 µM (active)
same,outcome,[25],inactive
same,AC50,[26],5.82 µM (active)
same,AC50,[27],15 µM (active)
same,outcome,[28],inactive
same,outcome,[29],inactive
